Results on 10 compounds are retold here after ChEMBL document CHEMBL4513134, “CO-ADD screening of University of Queensland (Australia) compounds” (2021).

Measured potencies and affinities stand elsewhere.

One assay has as its system Staphylococcus aureus. The following applies: Concentration 32 ug.mL-1; ASSAY_TEST Inhibition of Bacterial Growth; detection method Absorption (OD600); MEDIA CAMHB; plate type 384well; NBS; CORNING #3640; time 18 hr.
Another assay concerns Escherichia coli. The following applies: Concentration 32 ug.mL-1; ASSAY_TEST Inhibition of Bacterial Growth; detection method Absorption (OD600); MEDIA CAMHB; plate type 384well; NBS; CORNING #3640; time 18 hr.

Turning to `Cn1c([N+](=O)[O-])cnc1C(=O)NCc1cccc(OC(F)(F)F)c1`, the results for the Inhibition with Staphylococcus aureus and with Escherichia coli were 39.06% and 5.07%, respectively.
With `Cn1c([N+](=O)[O-])cnc1C(=O)NCc1ccc(OC(F)(F)F)cc1`, the figures for the Inhibition with Staphylococcus aureus and with Escherichia coli were 35.57% and 3.65%, respectively.
Take `Cn1c([N+](=O)[O-])cnc1C(=O)NCc1ccc(F)cc1`: the Inhibition (in general, the relative decrease from the control value, in per cent) in the assay on Staphylococcus aureus is recorded as 28.26%; in the assay with Escherichia coli, 3.69%.
For `CC(NC(=O)c1ncc([N+](=O)[O-])n1C)c1ccc(F)cc1` (stereo not given), in that order: 34.68% and 2.11%.
For `Cc1ccc(CCNC(=O)c2ncc([N+](=O)[O-])n2C)cc1`, in that order: 48.13% and 11.97%.
For `Cn1c([N+](=O)[O-])cnc1C(=O)NCc1ccccn1.O=C(O)C(F)(F)F`, in that order: 45.26% and -0.31%.
Take `Cn1c([N+](=O)[O-])cnc1C(=O)N1CCOCC1`: the Inhibition in the assay on Staphylococcus aureus is 46.51%; with Escherichia coli, 8.52%.
Regarding `Cn1c([N+](=O)[O-])cnc1C(=O)N1CCCC1`, the Inhibition with Staphylococcus aureus is reported as 47.23%; in the assay with Escherichia coli, 5.01%.
In the case of `CN(C)C(=O)c1ncc([N+](=O)[O-])n1C`, the Inhibition in the assay on Staphylococcus aureus is listed as 42.28%; in the assay with Escherichia coli, 6.99%.
As to `Cn1c([N+](=O)[O-])cnc1C(=O)NC1CC1`, the Inhibition in the assay with Staphylococcus aureus was -13.42%; in the assay on Escherichia coli, -3.03%.
